PubChem BioAssay (NCI)
About 83,000 compounds went through this panel and 20% of them were active in at least one assay; those are over-represented in the sample as a whole.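 Values shown are percent growth following 48 h exposure of cells in 96-well plates to a single concentration of compound; below 10 was considered active.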 Values without a mark were called inactive. The source made the active and inactive calls.

What was measured:
Assay in all cases: NCI-60 one-dose screen, 48 h (100 = growth as untreated, 0 = no growth, -100 = all killed)
Details in all cases: 10 µM unless noted
SR leukemia = tested on: SR leukemia
RPMI-8226 leukemia = tested on: RPMI-8226 leukemia
OVCAR-8 ovarian = tested on: OVCAR-8 ovarian
OVCAR-5 ovarian = tested on: OVCAR-5 ovarian
OVCAR-4 ovarian = tested on: OVCAR-4 ovarian
SK-OV-3 ovarian = tested on: SK-OV-3 ovarian
IGROV1 ovarian = tested on: IGROV1 ovarian
OVCAR-3 ovarian = tested on: OVCAR-3 ovarian
HS 578T breast = tested on: HS 578T breast
NCI/ADR-RES ovarian = tested on: NCI/ADR-RES ovarian
T-47D breast = tested on: T-47D breast
BT-549 breast = tested on: BT-549 breast
MDA-MB-435 melanoma = tested on: MDA-MB-435 melanoma
SW-620 colon = tested on: SW-620 colon
MCF7 breast = tested on: MCF7 breast
HCT-116 colon = tested on: HCT-116 colon
KM12 colon = tested on: KM12 colon
HCC-2998 colon = tested on: HCC-2998 colon

| Compound | growth (SR leukemia) | growth (RPMI-8226 leukemia) | growth (OVCAR-8 ovarian) | growth (OVCAR-5 ovarian) | growth (OVCAR-4 ovarian) | growth (SK-OV-3 ovarian) | growth (IGROV1 ovarian) | growth (OVCAR-3 ovarian) | growth (HS 578T breast) | growth (NCI/ADR-RES ovarian) | growth (T-47D breast) | growth (BT-549 breast) | growth (MDA-MB-435 melanoma) | growth (SW-620 colon) | growth (MCF7 breast) | growth (HCT-116 colon) | growth (KM12 colon) | growth (HCC-2998 colon) |
| --- | --- | --- | --- | --- | --- | --- | --- | --- | --- | --- | --- | --- | --- | --- | --- | --- | --- | --- |
| COC(=O)[C@@H](Cc1c[nH]c2ccccc12)NC[C@@H](O)CN1C(=O)/C(=C\c2cc(OC)c(OC)c(OC)c2)c2ccccc21 | 12.2% | 6.06% (active) | 59.3% | 105% | 63.1% | 98.6% | 78.9% | 65.3% | 76% | 78.6% | 54.5% | 68.4% | 56.1% | 77.3% | 34.2% | 66% | 60.4% |  |
| C#C[C@]1(O)CC[C@H]2[C@@H]3CC=C4c5sc(-c6cccc(C)c6)nc5CC[C@]4(C)[C@H]3CC[C@@]21C | 38.6% | -6.87% (active) | 89.9% | 73.8% | 81.2% | 88.9% | 68.8% | 89.2% | 40.8% | 80.9% | 78.6% | 71.5% | 82.8% | 84.8% | 34.9% | 68.2% | 54.3% | 72.5% |
| Cc1ccccc1NC(=O)Cn1cc(CN2CCN(c3ccnc4cc(Cl)ccc34)CC2)nn1 | 86.8% | 79.7% | 103% | 103% | 94% | 95.6% | 99.8% | 105% | 85.5% | 99.1% | 92.4% | 93.4% | 99.4% | 94.2% | 93.9% | 100% | 91.5% | 93.3% |
| CC1OC(C(=O)N2CCN(CCO)CC2)CC1COC1CCCCC1 (stereo not drawn) | 88% [50 µM] | 96.3% [50 µM] | 99.2% [50 µM] | 104% [50 µM] | 104% [50 µM] | 97.9% [50 µM] | 98% [50 µM] | 96.7% [50 µM] | 87.2% [50 µM] | 93% [50 µM] | 94.6% [50 µM] | 90.2% [50 µM] | 103% [50 µM] | 101% [50 µM] | 103% [50 µM] | 97% [50 µM] | 101% [50 µM] |  |
| CCOC(=O)c1c(C)c2c(n1Cc1ccccc1)CSc1cc(C#N)c(=O)[nH]c1-2 | 54.8% [100 µM] | 82.4% [100 µM] | 88% [100 µM] | 120% [100 µM] | 98.8% [100 µM] | 98.6% [100 µM] | 95.5% [100 µM] | 75.7% [100 µM] | 51.9% [100 µM] | 58.5% [100 µM] | 69.2% [100 µM] | 46% [100 µM] | 98.2% [100 µM] | 91.7% [100 µM] | 101% [100 µM] | 59.9% [100 µM] | 67.6% [100 µM] | 99.7% [100 µM] |
| CCCCCCCCOC(=O)c1c(C)[nH]c(/C=C2\N=C(c3ccc[nH]3)C=C2OC)c1C | 14.1% | -21% (active) | 4.86% (active) | 15.2% | 4.99% (active) | 20.8% | 10.1% | -38.6% (active) | -27.8% (active) | 15.9% | 4.23% (active) | 10.4% | -19.4% (active) | 5.83% (active) | -58.1% (active) | -83.5% (active) | 0.693% (active) |  |
| COc1ccc(/C=N\NC(=O)c2ccc3nc(-c4ccc(Cl)cc4)[nH]c3c2)cc1 | 0.647% (active) | 59.2% | 31.3% | 77.3% | -30.6% (active) | 72.3% | 14.6% | 20.1% | 32.3% | 73.6% | 23.3% | 56.9% | 68.5% | 24.4% | 16.7% | 19% | 17.3% | 51.1% |
| c1ccc2c(-c3cnn4cc(-c5ccc(N6CCNCC6)cc5)cnc34)ccnc2c1 | -19.1% (active) | -52.8% (active) | -46.9% (active) | -85.3% (active) | -65.8% (active) | -86.4% (active) | -79.7% (active) | -83.2% (active) | -68.7% (active) | -42.5% (active) | -45.9% (active) | -80.9% (active) | -99.4% (active) | -52.3% (active) | -64.1% (active) | -98.4% (active) | -72.7% (active) |  |
| COc1ccc(C2=NN(C=O)C(c3ccc(Oc4nc5c(c(=O)n(C)c(=O)n5C)n4C)c(OC)c3)C2)cc1 (stereo not drawn) | 83.9% | 79.6% | 85.2% | 96.6% | 72.3% | 114% | 87.7% | 101% | 89.6% | 63.4% | 75.5% | 96.9% | 61.2% | 104% | 77.1% | 83% | 87.5% |  |
| CCOC(=O)CCC(=O)P(=O)(O)O | 4.41% (active) | 42.1% | 97.1% | 116% | 115% | 80.5% | 110% | 115% | 114% | 102% | 98.6% | 101% | 125% | 96.5% | 110% | 86.2% | 112% |  |
| COc1cc2c(c(OC)c1OC)CCC(c1cccc(NC(=O)c3cccc(Cl)c3)c1)O2 (stereo not drawn) | 60.3% | 64.9% | 95.6% | 92.8% | 81.1% | 72.9% | 86.8% | 92% | 76.3% | 90.5% | 59.1% | 97.2% | 89.9% | 93.9% | 84.4% | 87.7% | 97.1% |  |
| CCOC(=O)c1ccc2c(c1)c1c(C)c3cnccc3c(C)c1n2C | 14.9% | -29.7% (active) | -21.5% (active) | -46.7% (active) | -14.8% (active) | -21.4% (active) | -62.7% (active) | -47.5% (active) | -27.6% (active) | -33.1% (active) | -23.1% (active) | -54% (active) | -65.8% (active) | -7.3% (active) | -28.9% (active) | -85.2% (active) | -7.02% (active) | -70.7% (active) |
| CCOC(=O)c1c2c(n3ccc(NC(=O)CCN4CCCC4)cc13)C(=O)c1ncccc1C2=O | -20.2% (active) | -31.8% (active) | -33.3% (active) | -67.4% (active) | -68.1% (active) | 74.4% | -71.1% (active) | -85.9% (active) | -43.9% (active) | 27.3% | -43.9% (active) | -73.8% (active) | -68.5% (active) | -82.9% (active) | -66.6% (active) | -82.8% (active) | -89.4% (active) | -83.5% (active) |
| Cc1ccc(C23CCC(=O)N2CCc2cncn23)cc1 (stereo not drawn) | 126% | 100% | 97.2% | 96.3% | 108% | 92.8% | 93.6% | 113% | 101% | 107% | 91.2% | 100% | 101% | 97.7% | 97.9% | 104% | 101% |  |
| c1ccc(Cn2cc3c(c2)-c2nc(Nc4ccccc4)ncc2CC3)cc1 | 114% [100 µM] | 88.2% [100 µM] | 67.5% [100 µM] | 82.8% [100 µM] | 63.3% [100 µM] | 63.1% [100 µM] | 62.9% [100 µM] | 85.9% [100 µM] | 68.9% [100 µM] | 83.9% [100 µM] | 74.3% [100 µM] | 87.6% [100 µM] | 96% [100 µM] | 92% [100 µM] | 70.5% [100 µM] | 80.6% [100 µM] | 87% [100 µM] |  |
| O=C(/C=C/c1cccc([N+](=O)[O-])c1)c1ccc(Nc2nc(Nc3ccc(F)cc3)nc(Nc3ccc(Cl)cc3)n2)cc1 | 8.59% (active) | 32% | 86.3% | 62.7% | 97.3% | 110% | 84.4% | 104% | 106% | 83.9% | 81.4% | 103% | 102% | 104% | 67.1% | 97.1% | 105% |  |
